Results from PubChem BioAssay (EPA / NIEHS).
“And” between values parts separate entries of the source, which are not always exact repeats. Identical values can stand only once. The source made the active and inactive calls. How the source made its calls: active means hit-call score of the fitted dose curve at least 0.9, where 1 is the maximum; inactive means score below 0.9.

Experiments:
[1] = molecular target: Nuclear respiratory factor 1 (Homo sapiens) (UniProt Q16656); assay: ATG_NRF1_CIS: Attagene CIS-FACTORIAL HepG2 Assay for human Nuclear Respiratory Factor 1 (NRF1) Orphan Gene (AID 2282987); details: HepG2 NRF1 cis-element reporter, Attagene multiplex; actives raise or lower the signal
Nuclear respiratory factor 1 (Homo sapiens), sequence (Q16656 whole entry, looked up): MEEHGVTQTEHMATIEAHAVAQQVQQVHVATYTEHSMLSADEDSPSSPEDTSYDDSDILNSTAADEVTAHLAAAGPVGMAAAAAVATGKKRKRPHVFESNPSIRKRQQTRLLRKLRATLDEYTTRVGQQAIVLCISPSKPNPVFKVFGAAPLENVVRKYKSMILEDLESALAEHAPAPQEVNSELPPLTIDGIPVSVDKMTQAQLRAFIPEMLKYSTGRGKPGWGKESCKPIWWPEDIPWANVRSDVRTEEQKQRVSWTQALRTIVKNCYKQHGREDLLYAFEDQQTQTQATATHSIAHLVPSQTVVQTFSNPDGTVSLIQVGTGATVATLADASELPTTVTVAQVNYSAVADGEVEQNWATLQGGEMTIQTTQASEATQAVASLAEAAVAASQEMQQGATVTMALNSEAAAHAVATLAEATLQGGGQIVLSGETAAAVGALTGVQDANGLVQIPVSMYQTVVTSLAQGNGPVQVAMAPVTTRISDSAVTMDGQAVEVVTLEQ
Procedure, shortened: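 Endogenous NRF1-driven reporter transcription measured in transiently transfected human HepG2 liver cells. Readout: reporter mRNA by RT-PCR and capillary electrophoresis with fluorescence detection, 24 h post-dosing. Gain or loss of signal fitted relative to DMSO baseline.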

[2] = ATG_NFI_CIS: Attagene CIS-FACTORIAL HepG2 Assay for human Nuclear Factor I (NFI) (AID 2282989); details: HepG2 cis-regulatory reporter, NFI response element transcription; actives raise or lower the signal
Procedure, shortened: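 Reporter transcription driven by endogenous transcription factors in HepG2 cells; 24 h treatment. Quantitation by labelled RT-PCR fragments on capillary electrophoresis, gain- or loss-of-signal relative to DMSO.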

[3] = molecular target: Myc proto-oncogene protein (Homo sapiens) (UniProt P01106); assay: ATG_Myc_CIS: Attagene CIS-FACTORIAL HepG2 Assay for human Myelocytomatosis (Myc) Proto-Oncogene Transcription Factor (AID 2282990); details: HepG2, Attagene cis-reporter transcription factor activity; actives raise or lower the signal
Myc proto-oncogene protein (Homo sapiens), sequence (P01106 whole entry, looked up): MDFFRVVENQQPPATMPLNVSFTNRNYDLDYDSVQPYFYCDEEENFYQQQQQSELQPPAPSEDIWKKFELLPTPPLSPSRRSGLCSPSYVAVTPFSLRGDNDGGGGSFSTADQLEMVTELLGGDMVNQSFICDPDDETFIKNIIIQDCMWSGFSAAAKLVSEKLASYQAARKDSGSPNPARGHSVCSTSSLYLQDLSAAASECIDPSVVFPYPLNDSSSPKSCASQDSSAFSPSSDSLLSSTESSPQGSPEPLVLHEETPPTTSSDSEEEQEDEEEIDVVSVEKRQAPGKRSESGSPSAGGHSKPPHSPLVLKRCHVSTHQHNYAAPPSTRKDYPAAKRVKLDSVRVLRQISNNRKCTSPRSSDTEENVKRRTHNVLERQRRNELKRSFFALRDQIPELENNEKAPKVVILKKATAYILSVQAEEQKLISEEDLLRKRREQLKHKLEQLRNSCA
Procedure, shortened: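 DMSO-normalised, bidirectionally fitted reporter mRNA signal. HepG2 cells transfected with cis reporter constructs, treated 24 h; transcripts detected by RT-PCR, 6-FAM primer extension and CE.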

[4] = ATG_NRF2_ARE_CIS: Attagene CIS-FACTORIAL HepG2 Assay for human Nuclear Factor Erythroid 2 Related Factor 2 (NFR2) response to Antioxidant Response Elements (ARE) (AID 2282992); details: HepG2 Attagene ARE/NRF2 reporter, transcription factor activity; actives raise or lower the signal
Procedure, shortened: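 Fluorescence intensity of reporter-specific cDNA fragments, separated by capillary electrophoresis, reflects mRNA induction in transfected HepG2 cells at 24 h. Activity is fitted bidirectionally, DMSO serving as baseline.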

[5] = ATG_Oct_MLP_CIS: Attagene CIS-FACTORIAL HepG2 Assay for human Octamer-Binding Transcription Factor (Oct) (AID 2282993); details: HepG2 Attagene cis-factorial Oct reporter, mRNA; actives raise or lower the signal
Procedure, shortened: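 Transfected HepG2 cells, 24 h treatment. Reporter mRNA quantified by RT-PCR–capillary electrophoresis; bidirectional fitting against DMSO.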

[6] = ATG_NF_kB_CIS: Attagene CIS-FACTORIAL HepG2 Assay for human Nuclear Factor Kappa B (NF-kB) (AID 2282991); details: HepG2 Attagene cis-factorial NF-kB reporter mRNA; actives raise or lower the signal
Procedure, shortened: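 Read-out: reporter transcript levels quantified by RT-PCR plus capillary electrophoresis of 6-FAM-labelled, HpaI-cut fragments. Transfected HepG2 cells, 24 h compound exposure, endogenous NF-kB-driven cis element; gain or loss scored versus DMSO.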

[7] = molecular target: Cellular tumor antigen p53 (Homo sapiens) (UniProt P04637); assay: ATG_p53_CIS: Attagene CIS-FACTORIAL HepG2 Assay for human p53 Transcription Factor (AID 2282994); details: HepG2 p53 cis-element reporter, Attagene mRNA; actives raise or lower the signal
Cellular tumor antigen p53 (Homo sapiens), sequence (P04637 whole entry, looked up): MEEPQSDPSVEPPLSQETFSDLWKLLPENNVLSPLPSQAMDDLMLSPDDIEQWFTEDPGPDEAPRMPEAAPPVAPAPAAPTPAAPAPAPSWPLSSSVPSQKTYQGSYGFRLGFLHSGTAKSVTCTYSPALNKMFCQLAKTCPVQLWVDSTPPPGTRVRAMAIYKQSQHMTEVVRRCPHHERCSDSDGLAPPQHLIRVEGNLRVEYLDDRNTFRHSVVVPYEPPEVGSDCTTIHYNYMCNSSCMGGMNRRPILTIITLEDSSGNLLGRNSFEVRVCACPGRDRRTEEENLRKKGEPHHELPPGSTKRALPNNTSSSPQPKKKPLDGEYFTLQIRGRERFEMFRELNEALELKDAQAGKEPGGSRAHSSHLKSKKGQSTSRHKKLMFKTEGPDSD
Procedure, shortened: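 Transiently transfected HepG2 (multiple cis reporter transcription units); exposure 24 h; reporter RNA via RT-PCR, 6-FAM extension, 2 h HpaI digest at 37 C, CE detection; DMSO baseline.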

[8] = BSK_3C_TissueFactor: BioMAP Diversity Plus: 3C Assay for Tissue Factor Biomarker Activity (AID 2282997); details: BioMAP 3C HUVEC, tissue factor biomarker readout; actives raise or lower the signal
Procedure, shortened: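 After a 24 h chemical exposure of primary human umbilical vein endothelial cells, Tissue Factor levels were quantified by ELISA.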

[9] = BSK_3C_uPAR: BioMAP Diversity Plus: 3C Assay for Urokinase-type plasminogen activator receptor (uPAR) Biomarker Activity (AID 2282998); details: BioMAP 3C HUVEC, uPAR biomarker ELISA; actives raise or lower the signal
Procedure, shortened: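 Readout: ELISA for surface uPAR. System: human umbilical vein endothelial primary cells, 24 h after chemical exposure. Analysis: bidirectional fit, DMSO baseline.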

[10] = BSK_3C_VCAM1: BioMAP Diversity Plus: 3C Assay for Vascular cell adhesion molecule 1 (VCAM1) Biomarker Activity (AID 2282999); details: BioMAP 3C HUVEC, VCAM1 ELISA, cytokine-stimulated; actives raise or lower the signal
Procedure, shortened: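 Vascular primary endothelium (human umbilical vein) was exposed to chemicals and assayed 24 h later. VCAM-1 levels came from ELISA, with DMSO serving as baseline for bidirectional fitting.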

Measured: AC50

O=C(O)C1CCC(C(=O)O)CC1 (centres undefined)
inactive: [1] | [2] | [3] | [4] | [5]

Oc1ccc(/C=C/c2cc(O)cc(O)c2)cc1
active: [1] 179 µM | [6] 100 µM | [4] 24.6 µM
inactive: all other assays above

C=C(C)[C@@H]1CC=C(C)CC1
inactive: [1] | [2] | [3] | [4] | [5]

c1ccc(Nc2cccc3ccccc23)cc1
inactive: [6]
active: [1] 52.1 µM | [2] 50.1 µM | [3] 46.7 µM | [4] 33.4 µM | [5] 53.3 µM | [8] 36.1 µM and 34.1 µM | [9] 27.6 µM and 24.7 µM | [10] 36.8 µM and 36.9 µM

CCCCCCCCCCCC(C)=O
inactive: [2] | [3] | [5]
active: [1] 158 µM | [4] 75.2 µM | [7] 147 µM | [8] 25.4 µM | [9] 34.5 µM | [10] 29.8 µM

CCCCCCCC(=O)OCC(COC(=O)CCCCCCC)OC(=O)CCCCCCC
inactive: [1] | [2] | [3] | [4] | [5] | [7]

C=CC(=O)OCC(C)OCC(C)OCC(C)OC(=O)C=C (centres undefined)
active: [4] 25.6 µM | [5] 29.5 µM | [7] 145 µM | [8] 11.6 µM | [9] 24.6 µM | [10] 12.1 µM
inactive: [1] | [2] | [3]

CCCCCCCCCCCC(=O)N(C)CC(=O)O
active: [4] 97.5 µM
not listed: [6] | [7]
inactive: all other assays above

CCOC(=O)C1=NOC(c2ccccc2)(c2ccccc2)C1
active: [4] 65.1 µM
not listed: [6]
inactive: all other assays above

O=S(=O)(O)c1ccc(N=Nc2c(O)ccc3ccccc23)cc1
inactive: [1] | [2] | [3] | [5] | [7]
active: [4] 34.1 µM

O=c1c(O)c(-c2ccc(O)cc2O)oc2cc(O)cc(O)c12
inactive: [1] | [2] | [3] | [4] | [5] | [7]

O=C(O)CCCC(=O)O
inactive: [1] | [2] | [3] | [4] | [5] | [7]

COC(=O)CC(C)CCC=C(C)C (centres undefined)
inactive: [1] | [2] | [3] | [4] | [5] | [7]

C[Si](C)(C)N[Si](C)(C)C
inactive: [1] | [2] | [3] | [4] | [5] | [7]

CCCCC/C=C\C/C=C\CCCCCCCC(=O)O
active: [2] 163 µM | [4] 51.6 µM
inactive: [1] | [3] | [5] | [7]

COc1cc(C)ccc1O
inactive: [1] | [2] | [3] | [5] | [7]
active: [4] 17.4 µM

COCC(=O)O
inactive: [1] | [3] | [6] | [4] | [5]

CC(=O)C(C)C
inactive: [1] | [2] | [3] | [4] | [5] | [7]

C=C(C)C1CC=C(C)CC1 (centres undefined)
inactive: [1] | [2] | [3] | [4] | [5] | [7]

CCCCOC(=O)C(C)CC (centres undefined)
inactive: [1] | [2] | [3] | [4] | [5] | [7]

C=CCNCC=C
inactive: [1] | [2] | [3] | [4] | [5] | [7]

C=CCCCCCCCCO
inactive: [1] | [2] | [3] | [4] | [5] | [7]

C=C[Si](OCCOC)(OCCOC)OCCOC
inactive: [1] | [2] | [3] | [4] | [5] | [7]

CCc1cccc(CC)c1
inactive: [1] | [3] | [6] | [4] | [5]

CC(C)c1cc(C(C)C)cc(C(C)C)c1
active: [1] 174 µM | [2] 151 µM | [3] 161 µM | [4] 66.3 µM
inactive: [5] | [7]

CC1=CC=C(C(C)C)CC1
active: [4] 152 µM
not listed: [6]
inactive: all other assays above

CC(=O)OCCc1ccccc1
inactive: [1] | [2] | [3] | [4] | [5] | [7]

CCCc1ccc(O)c(OC)c1
active: [4] 28.8 µM
inactive: [1] | [2] | [3] | [5] | [7]

C=C[C@@]1(C)CC(=O)[C@]2(O)[C@@]3(C)[C@@H](O)CCC(C)(C)[C@@H]3[C@H](O)[C@H](OC(C)=O)[C@@]2(C)O1
inactive: [1] | [2] | [3] | [5]
active: [4] 2.95 µM | [7] 0.983 µM

CC(=O)OC/C=C(/C)CCC=C(C)C
inactive: [1] | [2] | [3] | [4] | [5] | [7]

O=C(O)c1cc(O)c2ccccc2c1O
active: [3] 43.6 µM | [4] 7.34 µM
inactive: [1] | [2] | [5] | [7]

CCCCc1ccc(Cl)cc1
inactive: [1] | [2] | [3] | [4] | [5] | [7]
